A selection: hits, their analogues and other compounds. The true share with any hit is near 19%.
HT1080 IDH1KD tx – toxicity to HT-1080 IDH1 knockdown cells (counter line); HT-1080 IDH1 knockdown viability, ATP luminescence, 48 h; Potency, µM (top dose mostly 46.1 µM), without a hit: at the top dose activity, negative = toxicity, hits mostly cytotoxic; 360,000 compounds, 2% hits; AID 686971;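 also: potency is read from the fitted curve at half-maximal effect; 0% = DMSO wells and -100% = cell-free medium wells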
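Luminescent ATP read-out (CellTiter-Glo, 10 min at room temperature) after 48 h compound exposure at 37 °C gave viability of IDH1-knockdown HT-1080 cells. Activity was normalised to DMSO and cell-free wells, then fitted as concentration-response curves.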
IL-1B inflam inh – inhibitors of inflammasome signaling (IL-1 beta secretion). THP-1 LPS/ATP IL-1B secretion, AlphaLISA, 16 h; stronger effect = lower value. activity change, % at 57.5 µM. 360,000 compounds, 4.7% hits. AID 743279; in the data active = activity change below about -50%; inconclusive = mostly about -30% to -49%
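Secreted IL-1B measured by AlphaLISA bead assay after 16 h compound exposure of THP-1 cells; compounds (final up to 57.5 uM) added 1 h before LPS (250 ng/mL) and ATP (1.25 mM) stimulation; lower signal means less secretion.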
DT40 TDP1 no CPT – qHTS for Inhibitors of human tyrosyl-DNA phosphodiesterase 1 (TDP1): qHTS in cells in absence of CPT | DT40 Tdp1-/- hTDP1 cells, no CPT, ATP luminescence, 48 h | Potency, µM (doses to about 46.2 µM), inactives show at the highest dose activity change, negative = growth inhibition, most hits filed as inhibitors | 420,000 compounds, 15% hits | AID 686978, 2013; also: potency is read from the fitted curve at half-maximal effect; nearly all actives have a fitted effect of over 55% in size
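Growth kinetics read by CellTiter-Glo luminescence after ≥48 hr at 37 °C. Cells: DT40 Tdp1-/- stably carrying human TDP1, 400 per well, compound exposure in the absence of CPT (DMSO vehicle).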
TDP1 cell CPT – DT40-hTDP1 cell growth loss with CPT. chicken DT40 Tdp1-/-;hTDP1 cells + 20 nM CPT, ATP luminescence, 48 h. Potency, µM (series often up to 46.2 µM), for inactives: at the highest dose activity change, negative = growth inhibition, usual class: inhibitors. 420,000 compounds, 12% hits; also: potency is read from the fitted curve at half-maximal effect; nearly all actives have a fitted effect of over 55% in size
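Chicken DT40 Tdp1-/- cells stably complemented with human TDP1 were seeded at 400 cells/well in medium containing 20 nM camptothecin, exposed to pin-transferred compounds, and grown at 37 °C for at least 48 hr. Viability was read as ATP luminescence.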
HT1080NT lethal – kills 2HG-producing HT-1080-NT fibrosarcoma cells; Potency, µM (doses to about 46.1 µM), inactives show at the top dose activity, negative = less viability, actives largely listed as cytotoxic; AID 686970; 360,000 compounds, 1.6% hits; HT-1080-NT fibrosarcoma viability, CellTiter-Glo ATP luminescence, 48 h;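 also: NT is the 2HG producing partner of a matched IDH1 knockdown line; potency is read from the fitted curve at half-maximal effect; 0% = DMSO-treated cells and -100% = media-only wells without cells; nearly all actives have a fitted effect of over 55% in size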
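Read-out is CellTiter-Glo luminescence after 10 minutes at room temperature, following 48 hours' compound treatment of HT-1080-NT cells (750 cells/well, RPMI, 5% FBS, 37 degrees C).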
* marks the source's active call; other numbers are inactive results. Unless noted, calls follow the shape of the dose curve; as a rule, active = well fitted curve in the direction sought with a large enough effect; inconclusive = small, poorly fitted or top-dose-only effect, or another doubt; inactive = no such curve, though single readings can be large; an effect the other way counts as inactive or inconclusive. Unless noted, % is scaled to controls: 0 for no effect and ±100 for the full control effect.

How did CC(=O)Nc1ccc(S(=O)(=O)NNC(=O)COc2cc(C)ccc2C(C)C)cc1 do in these assays?
HT1080 IDH1KD tx: -1%; IL-1B inflam inh: 2; DT40 TDP1 no CPT: -12%; TDP1 cell CPT: -29%; HT1080NT lethal: 5%

What do the screens show for `CCOc1ccc(-c2cc(NC(=O)Cn3ncc4c3-c3ccccc3OC4)on2)cc1OCC`?
HT1080 IDH1KD tx: -20%; IL-1B inflam inh: 10; DT40 TDP1 no CPT: -4%; TDP1 cell CPT: -3%; HT1080NT lethal: -21%

What do the screens show for `COCc1ccc(C(=O)N2CCCC(Nc3ccc(F)c(F)c3)C2)s1` (stereo unspecified)?
HT1080 IDH1KD tx: -6%; IL-1B inflam inh: -9; DT40 TDP1 no CPT: -12%; TDP1 cell CPT: inconclusive; HT1080NT lethal: -5%

What do the screens show for `Cc1cc(/C=C2\SC(=O)NC2=O)c(C)n1-c1ccc(N(C)C)cc1`?
HT1080 IDH1KD tx: 2%; IL-1B inflam inh: -2; DT40 TDP1 no CPT: 1%; TDP1 cell CPT: 15%; HT1080NT lethal: 1%

What do the screens show for `O=C(c1nc[nH]c1C(=O)N1CCc2ccccc2C1)N1CCc2ccccc2C1`?
HT1080 IDH1KD tx: -1%; IL-1B inflam inh: 13; DT40 TDP1 no CPT: inconclusive; TDP1 cell CPT: inconclusive; HT1080NT lethal: -1%

Results for CN(C)S(=O)(=O)c1cccc(NC(=O)c2ccc(N3CCOCC3)c([N+](=O)[O-])c2)c1 ?
HT1080 IDH1KD tx: -10%; IL-1B inflam inh: -7; DT40 TDP1 no CPT: inconclusive; TDP1 cell CPT: 16µM*; HT1080NT lethal: -16%

Results for Cc1ccc(S[C@@H](CCN2CC[C@H](O)CCC2=O)c2ccccc2)cc1 ?
HT1080 IDH1KD tx: 4%; IL-1B inflam inh: 5; DT40 TDP1 no CPT: -11%; TDP1 cell CPT: 11%; HT1080NT lethal: 6%

How did Clc1cccc(-c2ccc(CNCCCN3CCOCC3)o2)c1 do in these assays?
HT1080 IDH1KD tx: -2%; IL-1B inflam inh: -23; DT40 TDP1 no CPT: inconclusive; TDP1 cell CPT: 1%; HT1080NT lethal: -19%

Results for O=S(=O)(NCCCCCNS(=O)(=O)c1ccccc1)c1ccccc1 ?
HT1080 IDH1KD tx: -10%; IL-1B inflam inh: -19; DT40 TDP1 no CPT: 26µM*; TDP1 cell CPT: inconclusive; HT1080NT lethal: -18%

How did CSc1ccc(CCNC(=O)CCc2c(C)nc3cc(-c4ccccc4)nn3c2C)cc1 do in these assays?
DT40 TDP1 no CPT: -24%; TDP1 cell CPT: -23%

Results for CC/C(=N\NC(=O)c1ccc2c(c1)OCO2)c1ccccc1 ?
HT1080 IDH1KD tx: -24%; IL-1B inflam inh: 4; DT40 TDP1 no CPT: 9%; TDP1 cell CPT: 19%; HT1080NT lethal: -27%

How did COc1ccc(-c2[nH]c(-c3ccccc3)nc2SCC(=O)NC2CCCC2)cc1 do in these assays?
HT1080 IDH1KD tx: -23%; IL-1B inflam inh: inconclusive; DT40 TDP1 no CPT: 21µM*; TDP1 cell CPT: 23µM*; HT1080NT lethal: -1%

Results for S=C(NCCc1ccccc1)N1CCN(Cc2ccc(Cl)c(Cl)c2)CC1 ?
HT1080 IDH1KD tx: -4%; IL-1B inflam inh: -16; DT40 TDP1 no CPT: inconclusive; TDP1 cell CPT: 18µM*; HT1080NT lethal: -17%

How did COc1ccc(OC)c(S(=O)(=O)NCC(c2cccs2)N2CCc3ccccc3C2)c1 (stereo unspecified) do in these assays?
HT1080 IDH1KD tx: -12%; IL-1B inflam inh: 3; DT40 TDP1 no CPT: inconclusive; TDP1 cell CPT: 16µM*; HT1080NT lethal: -11%

How did C=CCN1C(=O)/C(=C/c2ccc(OC(C)=O)c(OCC)c2[N+](=O)[O-])SC1=S do in these assays?
HT1080 IDH1KD tx: 21µM*; IL-1B inflam inh: -76*; DT40 TDP1 no CPT: inconclusive; TDP1 cell CPT: inconclusive; HT1080NT lethal: 9.2µM*

Results for CCC(CO)Oc1cc(NCc2ccc(C(C)(C)C)cc2)c2ncn(C(C)C)c2c1 (stereo unspecified) ?
HT1080 IDH1KD tx: inconclusive; IL-1B inflam inh: 35; DT40 TDP1 no CPT: 15µM*; TDP1 cell CPT: 13µM*; HT1080NT lethal: inconclusive

How did CC(NC(=O)c1cc(F)ccc1F)c1nnc2n1CCN(Cc1ccco1)CC2 (stereo unspecified) do in these assays?
DT40 TDP1 no CPT: 17%; TDP1 cell CPT: 20%

What do the screens show for `O=C(Nc1nc2ccccc2n1CCN1CCOCC1)c1ccc(Cn2cc([N+](=O)[O-])cn2)o1`?
HT1080 IDH1KD tx: 4%; IL-1B inflam inh: -8; DT40 TDP1 no CPT: -21%; TDP1 cell CPT: 16µM*; HT1080NT lethal: 3%

Results for Cc1ccc(N=Nc2c(C)[nH]n(C(N)=S)c2=O)cc1C ?
HT1080 IDH1KD tx: 1%; IL-1B inflam inh: 10; DT40 TDP1 no CPT: 1.6µM*; TDP1 cell CPT: 1.8µM*; HT1080NT lethal: -2%

Results for COc1cccc(N=c2oc3ccccc3cc2-c2nc3ccccc3[nH]2)c1 ?
HT1080 IDH1KD tx: inconclusive; IL-1B inflam inh: -4; DT40 TDP1 no CPT: 23µM*; TDP1 cell CPT: 23µM*; HT1080NT lethal: inconclusive

How did CC(C)NC(=O)N(C)C[C@@H]1OCc2ccccc2-c2c(n(C)c3ccccc23)C(=O)N([C@@H](C)CO)C[C@@H]1C do in these assays?
HT1080 IDH1KD tx: -1%; IL-1B inflam inh: 40; DT40 TDP1 no CPT: inconclusive; TDP1 cell CPT: -20%; HT1080NT lethal: 14%

What do the screens show for `CCn1c(=O)c2sccc2n(Cc2cc(C(=O)OC)ccc2OC)c1=O`?
HT1080 IDH1KD tx: 2%; IL-1B inflam inh: 18; DT40 TDP1 no CPT: inconclusive; TDP1 cell CPT: -3%; HT1080NT lethal: 9%

Results for COc1ccc(C(CC(=O)Nc2ccc(F)c(Cl)c2)N2Cc3ccccc3C2=O)cc1OC (stereo unspecified) ?
DT40 TDP1 no CPT: 15µM*; TDP1 cell CPT: inconclusive

How did CC(C)[C@@H]1CC2=C(C(=O)OC(C)(C)O2)[C@H](CCc2ccccc2)O1 do in these assays?
HT1080 IDH1KD tx: 16µM*; IL-1B inflam inh: 17; DT40 TDP1 no CPT: inconclusive; TDP1 cell CPT: inconclusive; HT1080NT lethal: -15%

How did N#C/C(=C\c1ccc(-c2ccc(C(=O)O)cc2)o1)C(=O)Nc1ccc(F)cc1 do in these assays?
HT1080 IDH1KD tx: 4%; IL-1B inflam inh: -9; DT40 TDP1 no CPT: 12µM*; TDP1 cell CPT: inconclusive; HT1080NT lethal: -2%

How did Cc1ccc(CC(=O)N2CCN(c3cccc(C(F)(F)F)c3)CC2)cc1 do in these assays?
HT1080 IDH1KD tx: -8%; IL-1B inflam inh: -5; DT40 TDP1 no CPT: 18µM*; TDP1 cell CPT: 23µM*; HT1080NT lethal: 5%

How did CC(=O)c1sc(NC(=O)CSCc2c(C)noc2C)nc1-c1ccccc1 do in these assays?
HT1080 IDH1KD tx: 6%; IL-1B inflam inh: -15; DT40 TDP1 no CPT: inconclusive; TDP1 cell CPT: -25%; HT1080NT lethal: 1%

Results for COc1ccc(OC)c(NC(=O)c2cnc(N3CCCC3)nc2C)c1 ?
DT40 TDP1 no CPT: -14%; TDP1 cell CPT: -1%

Screening data from PubChem.
